The list is not random: actives were taken first. Their share in the collection is about 1.8%.
RPL19A-GFP yeast: RPL19A-GFP expression modulators in yeast, primary screen, cell-based, S. cerevisiae, multiplex flow cytometry, MLPCN; S. cerevisiae RPL19A-GFP strain, 3 h; active compounds read low; 330,000 tested, 0.3% active; percent response vs DMSO, % at 10 µM; AID 2025, 2009;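 active means percent response vs DMSO below 50%; inconclusive means fewer than 70 events counted for the yeast strain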;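 further: median channel GFP fluorescence of the barcoded RPL19A-GFP strain; ratio of sample median GFP to plate DMSO average so 100% = DMSO; lower means less RPL19A-GFP as with rapamycin TOR inhibition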
Myeloid diff 2: induction of myeloid progenitor differentiation, primary screen, cell-based, flow cytometry, MLPCN library; 360,000 tested, 1% active; ER-HoxA9 myeloid progenitors, lysozyme-GFP differentiation; AID 624256, 2012; calls only at 10 µM;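 active means normalized GFP-positive differentiation at or above the plate's own cutoff, the solvent-only control mean plus 3 SD; inconclusive means no clear call, values can overlap the other calls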;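 further: cells exposed to compound for four days before flow analysis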
AGP1-GFP MLPCN: modulators of AGP1-GFP expression in yeast TOR pathway, primary screen, cell-based, multiplex flow cytometry, S. cerevisiae, MLPCN library; 3 h; GFP as percent of DMSO wells; GFP response vs DMSO, % at 10 µM; 320,000 tested, 0.02% active;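 active means GFP response relative to DMSO above a set limit, near screen average plus 3 SD, cut at about 150% in these data; inconclusive means fewer than 70 cells counted for the yeast strain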;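 further: median GFP channel fluorescence of the gated AGP1 strain per well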
CIT2-GFP yeast: modulators of CIT2-GFP expression in yeast, primary screen, S. cerevisiae, GFP fusion, multiplex flow cytometry, MLPCN library. S. cerevisiae CIT2-GFP strain, 3 h; 100 means same as DMSO wells. GFP response vs DMSO, % at 10 µM. 320,000 tested, 0.065% active. AID 2029, 2009;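 active means GFP response relative to DMSO above a set limit, near the screen mean plus 3 SD, cut at about 150% in these data; inconclusive means Fewer than 70 cells measured for a yeast strain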;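 further: ratio of well median GFP fluorescence to mean of DMSO wells on the plate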
MEP2 TOR yeast: modulators of MEP2-GFP levels in yeast, primary screen, S. cerevisiae, multiplex flow cytometry, MLPCN library; 330,000 tested, 0.51% active; S. cerevisiae MEP2-GFP strain, 3 h; 100% = DMSO control level; GFP response vs DMSO, % at 10 µM;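 active means GFP response versus DMSO above a set limit, roughly screen mean plus 3 SD, cut at about 180% in these data; inconclusive means fewer than 70 cells counted for a yeast strain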;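 further: median GFP fluorescence of the barcode-gated MEP2-GFP cells per well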
LAP4 TOR yeast: modulators of LAP4-GFP expression in yeast, primary screen, S. cerevisiae, multiplex flow cytometry, MLPCN library; 3 h; median GFP as percent of DMSO wells; GFP response vs DMSO, % at 10 µM; 320,000 tested, 0.34% active; AID 2023, 2009;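 active means GFP response vs DMSO above a set limit, about the screen mean plus 3 SD, cut at about 150% in these data; inconclusive means under 70 cell events counted for the yeast strain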
An asterisk follows results filed as active; i = inactive; ? = inconclusive; / = no result given; + = active, no number; [ ] = dose if it differs, or a comment.

SMILES	RPL19A-GFP yeast	Myeloid diff 2	AGP1-GFP MLPCN	CIT2-GFP yeast	MEP2 TOR yeast	LAP4 TOR yeast
Cc1ccc(N(C(=O)c2ccc(S(=O)(=O)N3CCOCC3)cc2)C2C=CS(=O)(=O)C2)cc1 (stereo unspecified)	99	i	98	94	102	102
COc1ccc(N(CC(=O)N/N=C/c2cc(OC)ccc2OC)S(=O)(=O)c2ccccc2)cc1	110	i	99	147	185*	131
Cc1cc(C)c(C#N)c(N2CCOCC2)n1	98	i	106	101	104	95
Cc1ccc(S(=O)(=O)NNC(=O)c2sc(NS(=O)(=O)c3ccccc3)nc2C)cc1	57	i	?	?	494*[may fluoresce violet]	85
CN1/C(=C\C=N\NC(=O)c2ccc(O)cc2)C(C)(C)c2ccccc21	104	+	108	109	107	98
CCOC(=O)c1c(C)oc2c1cc(NS(=O)(=O)c1ccc(C(=O)O)cc1)c1ccccc12	99	i	103	97	102	98
Oc1c(Br)cc(Br)cc1C=Nc1cccc2ncccc12	81	i	70	65	92	191*
CN(CCCC(=O)NCc1ccco1)S(=O)(=O)c1ccccc1	102	+	106	100	99	98
O=C(CN1C(=O)NC2(CCCCCCC2)C1=O)N1CCc2ccccc2C1	92	i	98	96	105	98
Cc1cc(C)c(S(=O)(=O)N2CCCCC2CCNC(=O)C(=O)NC2CC2)c(C)c1 (stereo unspecified)	97	+	100	96	103	97
CCOc1ccc(S(=O)(=O)N(CC)CC(=O)N2CCOCC2)cc1C	107	i	103	106	105	112
CN1CCN(C(=O)CSc2nc(-c3cccs3)cc(-c3cccs3)c2C#N)CC1	100	+	101	99	109	112
O=C(/C=C/c1ccc(-c2ccccc2[N+](=O)[O-])o1)c1ccc(F)cc1	94	i	88	85	94	143
CC(C)C[C@H]1CNC(=S)N1C[C@H]1CCCN1C[C@H](Cc1ccccc1)N1C[C@H](Cc2ccc(O)cc2)N(CC2CCCCC2)C1=S	/	+	/	/	/	/
Cc1ccc(OCCC(=O)Nc2ccc(C)c(F)c2)cc1	99	i	95	101	108	112
Cc1ncc(CO)c(CNc2ccc(-c3nc4ccccc4[nH]3)cc2)c1O	102	i	89	92	107	91
CCOc1ccc(N(CC(=O)Nc2ccccc2Cl)S(C)(=O)=O)cc1	111	i	111	111	107	96
O=c1c2ccc([N+](=O)[O-])c3cccc(c32)c2nc3ccccc3n12	106	/	108	119	183*	148
CCn1cc(C(=O)NC(C)C23CC4CC(CC(C4)C2)C3)cn1 (stereo unspecified)	98	+	96	96	98	88
CO/N=C/c1ccc(Oc2ccc(C)cc2)c([N+](=O)[O-])c1	98	i	105	96	99	107
O=Cc1ccc(OCC(=O)N2CCc3ccccc32)c(Br)c1	/	i	/	/	/	/
Nc1cccc2c1C(=O)N(C(=O)/C=C/c1ccc(F)cc1)C2=O	89	i	19	?	127	206*[may fluoresce violet]
COc1ccccc1N1C(=O)CC(N(O)c2ccccc2)C1=O (stereo unspecified)	94	i	/	/	102	/
COc1ccc(C(C)=O)cc1COc1ccc(Cl)cc1Cl	103	i	/	/	100	/
Cc1cc([N+](=O)[O-])ccc1NC(=O)c1cccc(NC(=O)C(C)C)c1	75	i	?	?	191*[may fluoresce violet]	70
COc1ccc(N=C(N)N=C(N)N)c(OC)c1	107	i	103	102	99	101
COC(=O)c1ccc2c(=O)n(-c3ccc(OC)cc3)c(=S)[nH]c2c1	105	+	106	99	100	107
COc1ccc(CCN(C)C(=O)C(CCSC)NC(=O)c2ccco2)cc1OC (stereo unspecified)	94	i	92	92	95	87

High-throughput results from PubChem.
